Compound activity: PubChem, Johns Hopkins Ion Channel Center
Shown are actives, neighbours in structure and some others; about 1.6% of the full set was active somewhere.
KCNQ2 inh: rat KCNQ2 potassium channel inhibitors, primary screen, cell-based, CHO-K1, FluxOR thallium flux, B-score; hit rate 1.1% among 310,000; 20 min; active compounds read low; B-score at 10 µM; Potassium voltage-gated channel subfamily KQT member 2 (Rattus norvegicus), O88943;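 active means fluorescence ratio B-score at most minus 3 library SDs, with starting brightness B-score within 2 library SDs, cut at about -5.5 in these data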
KCNQ2 enhance: potentiators of rat KCNQ2 potassium channel; B-score at 10 µM; CHO-K1 KCNQ2, FluxOR thallium flux fluorescence; active compounds read high; AID 2239, 2010; hit rate 0.54% among 310,000;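 active means fluorescence ratio B-score at least 3 SD of library B-scores, with initial fluorescence B-score within 3 of them, cut at about 5.3 in these data; same plate scores as AID 2156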;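 further: B-score of peak minus minimum over baseline fluorescence ratio after K+ and Tl+ stimulus; positive B-score means potentiation of KCNQ2 with more thallium influx and brighter signal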
Kir21 confirm: mouse Kir2.1 channel blockers, retest, confirmation, cell-based, FluxOR thallium flux, duplicate; shares compounds with KCNQ2 enhance; Kir2.1-expressing cells, FluxOR thallium flux fluorescence; active compounds read low; Tl flux remaining, % of negative control (active compounds read low), % at 10 µM; hit rate 41% among 2,300; AID 2032, 2009;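 active means Primary-screen hit whose thallium flux fell at least 3 control SD below untreated wells in both duplicates, with normal baseline fluorescence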;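 further: 0% = blank wells without stimulus and 100% = stimulated no-compound controls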
HEK293 Tl flux: counter-screen for Kir2.1 inhibitors: effect in parental HEK293 cells | hit rate 19% among 2,300 | shares compounds with KCNQ2 enhance | FluxOR thallium flux fluorescence; 0% = unstimulated blank wells | FluxOR signal as % of negative control (100 = no effect), % at 10 µM;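 active means dye signal at least 3 control SD above or below untreated wells in both duplicates, raw fluorescence within 3, either direction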;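 further: percent is based on the flux ratio of peak minus minimum fluorescence over baseline F0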
CHO-K1 Tl ctr: nonspecific thallium flux increase in parental CHO-K1, confirmation, counter-screen for KCNQ2 potentiator project, cell-based, FluxOR thallium flux, duplicate. AID 2282, 2010. hit rate 43% among 1,200. activity increase over 3SD of controls, % at 10 µM. parental CHO-K1 cells, FluxOR thallium flux fluorescence; zero = vehicle mean+3SD, 100% = vehicle-minus-blank window. shares compounds with KCNQ2 enhance;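 active means signal rise of at least 3 SD above the untreated control mean, in both duplicate wells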;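 further: counter screen of KCNQ2 potentiator hits so any rise reflects channel-independent effects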
KCNQ1 pot spec: human KCNQ1 channel potentiation off-target, confirmation, selectivity assay for KCNQ2 potentiator project, cell-based, CHO, FluxOR thallium flux; shares compounds with KCNQ2 enhance; CHO KCNQ1 stable, FluxOR thallium flux fluorescence; beyond 3SD, as % of vehicle-control signal; activation over 3SD threshold, % at 10 µM; hit rate 28% among 1,200; AID 2283, 2010;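 active means fluorescence ratio rise of at least 3 SD of vehicle wells above their mean, in both replicate wells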;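 further: 0% = vehicle mean plus 3 SD and 100% = vehicle minus unstimulated blank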
Target sequence (P51787 whole entry, looked up): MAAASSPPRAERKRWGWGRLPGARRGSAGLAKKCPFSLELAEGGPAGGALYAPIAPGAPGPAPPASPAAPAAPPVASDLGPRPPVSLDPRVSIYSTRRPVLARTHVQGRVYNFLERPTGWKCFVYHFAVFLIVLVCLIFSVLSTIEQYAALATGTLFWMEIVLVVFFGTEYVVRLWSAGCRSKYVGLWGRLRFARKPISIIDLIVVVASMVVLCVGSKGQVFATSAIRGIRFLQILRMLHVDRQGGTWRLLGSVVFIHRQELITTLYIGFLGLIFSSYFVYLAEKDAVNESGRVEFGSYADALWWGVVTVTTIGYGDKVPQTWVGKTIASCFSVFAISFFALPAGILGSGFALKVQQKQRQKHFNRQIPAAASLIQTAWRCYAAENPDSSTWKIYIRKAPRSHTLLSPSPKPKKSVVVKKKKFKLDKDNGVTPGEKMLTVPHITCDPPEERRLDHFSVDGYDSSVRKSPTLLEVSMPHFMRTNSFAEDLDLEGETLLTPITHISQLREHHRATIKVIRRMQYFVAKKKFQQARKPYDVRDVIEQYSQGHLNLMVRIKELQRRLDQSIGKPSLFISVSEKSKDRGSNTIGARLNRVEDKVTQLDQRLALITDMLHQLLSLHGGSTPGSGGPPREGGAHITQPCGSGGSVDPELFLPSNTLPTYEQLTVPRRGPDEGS
KCNQ2 pot conf: rat KCNQ2 channel potentiators, confirmation, cell-based, CHO, FluxOR thallium flux, duplicate; shares compounds with KCNQ2 enhance; CHO-KCNQ2 cells, FluxOR thallium flux fluorescence; potentiation, less the hit threshold, % at 10 µM; hit rate 68% among 1,200; AID 2287, 2010;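 active means fluorescence ratio rising 3 SD or more over the vehicle control mean in both replicates, plus primary screen hit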;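 further: peak minus minimum thallium fluorescence divided by baseline after K/Tl stimulus; 0% = vehicle mean plus 3 SD and 100% = vehicle minus unstimulated blank difference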
Kir21 spec: mouse Kir2.1 channel activation off-target, confirmation, selectivity assay for KCNQ2 potentiator project, cell-based, HEK293, FluxOR thallium flux. hit rate 2% among 1,200. shares compounds with KCNQ2 enhance. activity over 3SD threshold, % at 10 µM. HEK293 Kir2.1, FluxOR thallium flux fluorescence. AID 2345, 2010;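 active means fluorescence ratio rise of at least 3 SD above the vehicle-control mean, seen in both replicates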;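 further: 0% = vehicle mean plus 3 SD and 100% = vehicle minus no-stimulus blank window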
KCNQ2 W236L MoA: potentiators of retigabine-insensitive KCNQ2 W236L, mechanism study for KCNQ2 potentiator project, cell-based, rat KCNQ2 W236L, CHO, automated patch clamp | shares compounds with KCNQ2 enhance | automated patch clamp current | current increase over 3SD of negative controls (%), active compounds read high, % at 25 µM | hit rate 10% among 940 | AID 2558, 2010;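 active means current increase at least 3 SD of the untreated controls above them in both duplicate recordings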
* hit, by the source's call.

For COC(=O)c1ccc(C(=O)NN)cc1 the results were KCNQ2 inh inactive.
Screening Cc1ccc(-c2ccc(/C=N\NC(=O)c3cc4c(ccc5ccccc54)o3)o2)cc1[N+](=O)[O-] returned KCNQ2 inh inactive and KCNQ2 enhance 0.08.
For Nc1ccccc1C(=O)Nc1cccc2ccccc12 the results were KCNQ2 inh inactive.
Screening Cn1c(=O)c2c(SCC(=O)c3ccccc3)nc(C3CC3)nc2n(C)c1=O returned KCNQ2 inh inactive, KCNQ2 enhance 5.4*, Kir21 confirm inactive, HEK293 Tl flux inactive, CHO-K1 Tl ctr 84*, KCNQ1 pot spec -14, KCNQ2 pot conf 2.4*, Kir21 spec -24 and KCNQ2 W236L MoA inactive.
`COc1cc2c(cc1OC)CN(c1ccc3ccccc3n1)CC2` gave KCNQ2 inh inactive, Kir21 confirm 56%* and HEK293 Tl flux 132%*.
Screening C=CCSC1=N/C(=C\c2ccc3c(c2)OCO3)C(=O)S1 returned KCNQ2 inh inactive and KCNQ2 enhance 0.47.
Cc1ccc(C(=O)NCCN2C3=NC[C@@H](Cc4ccccc4)N3C[C@H]2Cc2ccc(O)cc2)cc1Br was read as KCNQ2 inh inactive, Kir21 confirm 54%* and HEK293 Tl flux inactive.
Screening O=C1NC(=O)/C(=C\c2ccccc2OCc2ccccc2)S1 returned KCNQ2 inh inactive and KCNQ2 enhance 0.21.
CSC1=C(C#N)C(CC(C)C)C(C(C)=O)=C(C)N1 (configuration not stated) was read as KCNQ2 inh inactive, KCNQ2 enhance 1.2, Kir21 confirm 72%* and HEK293 Tl flux inactive.
For COCCCNC(=O)CCc1c(C)nc2c(c(C)nn2-c2ccccc2)c1C the results were KCNQ2 inh inactive and KCNQ2 enhance 0.81.
For CC(=O)N1CCN(c2ccc([N+](=O)[O-])c(-n3nc(C)cc3C)c2)CC1 the results were KCNQ2 inh inactive.
For Cc1cc(=O)[nH]c(NCc2ccccc2)n1 the results were KCNQ2 inh inactive.
For Cc1cc(Oc2ccc(N)cn2)cc(C)c1Cl the results were KCNQ2 inh inactive and KCNQ2 enhance 0.02.
